Measured values published in the supplement of paper PMC9262897, “Low-cost anti-mycobacterial drug discovery using engineered E. coli” (Nature Communications, 2022).
Where a name gives a salt, the structure may show the parent alone. ± gives the standard deviation of the averaged measurements.

Tests used:
Assay in all cases: growth (OD600 after 10 h); higher = more growth (less inhibition)
[1] = test system: E. coli TESEC Alr+ wild-type control; conditions: compound 0.1 mM; raw OD600 reference: median of DMSO wells 0.241, cell-free background 0.041
Protocol: (§1)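 TESEC Mtb Alr E. coli, or the Alr+ wild-type control, in 384-well plates with Prestwick library compounds at 0.1 mM and 1% DMSO, across arabinose induction levels of 1E3 to 1E7 nM. Growth is read as OD600 after 10 h at 37 °C in triplicate biological replicates.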

[2] = test system: E. coli TESEC Mtb Alr; conditions: compound 0.1 mM
Protocol: as §1

[3] = test system: E. coli TESEC Mtb Asd; conditions: compound 0.1 mM
Protocol: (§2)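 TESEC E. coli strains in which the native enzyme is deleted and replaced by arabinose-inducible Mtb Asd, DapB, CysH or TrpD, each grown in its selective medium. Strains were screened against the Prestwick library at 0.1 mM and 1% DMSO in 384-well format at low and high arabinose induction. Growth is read as OD600 after 10 h in triplicate.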

[4] = test system: E. coli TESEC Mtb DapB; conditions: compound 0.1 mM
Protocol: as §2

[5] = test system: E. coli TESEC Mtb Alr; conditions: compound 0.1 mM; remark: listed apart in the source
Protocol: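 TESEC Mtb Alr E. coli (ΔaraC ΔtolC ΔentC Δalr ΔdadX, arabinose-inducible Mtb Alr) or the Alr+ wild-type control strain, grown in defined M9-fructose medium without D-alanine in 96-well plates with Prestwick library compounds at 0.1 mM and 1% DMSO. Low Alr induction is 0.1 µM arabinose and high induction is 10 mM arabinose.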

[6] = arabinose 1000 nM, raw OD600 reference: median of DMSO wells 0.294, cell-free background 0.041
[7] = arabinose 10000 nM, raw OD600 reference: median of DMSO wells 0.264, cell-free background 0.041
[8] = arabinose 100000 nM, raw OD600 reference: median of DMSO wells 0.201, cell-free background 0.041
[9] = arabinose 1000000 nM, raw OD600 reference: median of DMSO wells 0.193, cell-free background 0.041
[10] = arabinose 10000000 nM, raw OD600 reference: median of DMSO wells 0.146, cell-free background 0.041
[11] = arabinose induction (level): High, raw OD600 reference: median of DMSO wells 0.331, cell-free background 0.041
[12] = arabinose induction (level): Low, raw OD600 reference: median of DMSO wells 0.417, cell-free background 0.041
[13] = arabinose induction (level): High, raw OD600 reference: median of DMSO wells […], cell-free background 0.041
[14] = arabinose induction (level): Low, raw OD600 reference: median of DMSO wells 0.227, cell-free background 0.041
[15] = arabinose 100 nM, raw OD600 reference: median of DMSO wells 0.413, cell-free background 0.052
[16] = arabinose 10000000 nM, raw OD600 reference: median of DMSO wells […], cell-free background 0.052

## CN(C)CCCN1c2ccccc2CCc2ccccc21 [Imipramine hydrochloride]
[1]
  growth: 0.189 ± 0.019
[2]; [6]
  growth: 0.242 ± 0.018
[2]; [7]
  growth: 0.285 ± 0.013
[2]; [8]
  growth: 0.212 ± 0.014
[2]; [9]
  growth: 0.133 ± 0.0058
[2]; [10]
  growth: 0.175 ± 0.011
[3]; [11]
  growth: 0.164 ± 0.026
[3]; [12]
  growth: 0.363 ± 0.063
[4]; [13]
  growth: 0.194 ± 0.016
[4]; [14]
  growth: 0.243 ± 0.071
[5]; [15]
  growth: 0.408 ± 0.0092
[5]; [16]
  growth: 0.21 ± 0.11

## CC(=O)Oc1cc(C(C)C)c(OCCN(C)C)cc1C [Moxisylyte hydrochoride]
[1]
  growth: 0.219 ± 0.0037
[2]; [6]
  growth: 0.245 ± 0.055
[2]; [7]
  growth: 0.273 ± 0.0074
[2]; [8]
  growth: 0.179 ± 0.017
[2]; [9]
  growth: 0.155 ± 0.003
[2]; [10]
  growth: 0.14 ± 0.00075
[3]; [11]
  growth: 0.297 ± 0.046
[3]; [12]
  growth: 0.441 ± 0.041
[4]; [13]
  growth: 0.171 ± 0.0028
[4]; [14]
  growth: 0.247 ± 0.053
[5]; [15]
  growth: 0.41 ± 0.0064
[5]; [16]
  growth: 0.242 ± 0.13

## CC(=O)O[C@]1(C(C)=O)CC[C@H]2[C@@H]3C=C(C)C4=CC(=O)CC[C@]4(C)[C@H]3CC[C@@]21C [Megestrol acetate]
[1]
  growth: 0.206 ± 0.022
[2]; [6]
  growth: 0.285 ± 0.024
[2]; [7]
  growth: 0.266 ± 0.013
[2]; [8]
  growth: 0.16 ± 0.003
[2]; [9]
  growth: 0.164 ± 0.0052
[2]; [10]
  growth: 0.163 ± 0.016
[3]; [11]
  growth: 0.441 ± 0.041
[3]; [12]
  growth: 0.46 ± 0.026
[4]; [13]
  growth: 0.2058 ± 0.0013
[4]; [14]
  growth: 0.248 ± 0.034
[5]; [15]
  growth: 0.291 ± 0.12
[5]; [16]
  growth: 0.302 ± 0.041

## CN(C)C(=O)C(CCN1CCC(O)(c2ccc(Cl)cc2)CC1)(c1ccccc1)c1ccccc1 [Loperamide hydrochloride]
[1]
  growth: 0.0426 ± 0.00061
[2]; [6]
  growth: 0.0401 ± 0.00042
[2]; [7]
  growth: 0.0402 ± 0.00044
[2]; [8]
  growth: 0.0412 ± 0.00047
[2]; [9]
  growth: 0.0404 ± 0.0001
[2]; [10]
  growth: 0.04237 ± 0.00015
[3]; [11]
  growth: 0.0486 ± 0.00055
[3]; [12]
  growth: 0.0487 ± 0.00055
[4]; [13]
  growth: 0.0489 ± 0.00058
[4]; [14]
  growth: 0.0571 ± 0.017
[5]; [15]
  growth: 0.4189 ± 0.00099
[5]; [16]
  growth: 0.0518 ± 0.00072

## COc1cc([C@@H]2c3cc4c(cc3[C@@H](O[C@@H]3O[C@@H]5CO[C@@H](C)O[C@H]5[C@H](O)[C@H]3O)[C@H]3COC(=O)[C@H]23)OCO4)cc(OC)c1O [Etoposide]
[1]
  growth: 0.0715 ± 0.0031
[2]; [6]
  growth: 0.0527 ± 0.0019
[2]; [7]
  growth: 0.04273 ± 0.00025
[2]; [8]
  growth: 0.0604 ± 0.0031
[2]; [9]
  growth: 0.0501 ± 0.00056
[2]; [10]
  growth: 0.1106 ± 0.0011
[3]; [11]
  growth: 0.112 ± 0.015
[3]; [12]
  growth: 0.0831 ± 0.013
[4]; [13]
  growth: 0.113 ± 0.0098
[4]; [14]
  growth: 0.0846 ± 0.011
[5]; [15]
  growth: 0.129 ± 0.02
[5]; [16]
  growth: 0.0985 ± 0.018

## O=C(O)c1cn(C2CC2)c2cc(N3CCNCC3)c(F)cc2c1=O [Ciprofloxacin hydrochloride monohydrate]
[1]
  growth: 0.0408 ± 0.00053
[2]; [6]
  growth: 0.0398 ± 0.0012
[2]; [7]
  growth: 0.0399 ± 0.0009
[2]; [8]
  growth: 0.0402 ± 0.0002
[2]; [9]
  growth: 0.0391 ± 0.00026
[2]; [10]
  growth: 0.0402 ± 0.00036
[3]; [11]
  growth: 0.0484 ± 0.0012
[3]; [12]
  growth: 0.0498 ± 0.001
[4]; [13]
  growth: 0.049 ± 0.00046
[4]; [14]
  growth: 0.0712 ± 0.04
[5]; [15]
  growth: 0.0528 ± 0.00085
[5]; [16]
  growth: 0.0527 ± 0.0033

## CNNCc1ccc(C(=O)NC(C)C)cc1 [Procarbazine hydrochloride]
[1]
  growth: 0.251 ± 0.0067
[2]; [6]
  growth: 0.304 ± 0.012
[2]; [7]
  growth: 0.282 ± 0.0077
[2]; [8]
  growth: 0.217 ± 0.028
[2]; [9]
  growth: 0.177 ± 0.019
[2]; [10]
  growth: 0.151 ± 0.0024
[3]; [11]
  growth: 0.359 ± 0.043
[3]; [12]
  growth: 0.476 ± 0.083
[4]; [13]
  growth: 0.2 ± 0.017
[4]; [14]
  growth: 0.27 ± 0.022
[5]; [15]
  growth: 0.4235 ± 0.0022
[5]; [16]
  growth: 0.312 ± 0.02

## Cc1cc2c(cc1S(N)(=O)=O)S(=O)(=O)CCC2 [Meticrane]
[1]
  growth: 0.252 ± 0.0068
[2]; [6]
  growth: 0.292 ± 0.011
[2]; [7]
  growth: 0.259 ± 0.012
[2]; [8]
  growth: 0.234 ± 0.034
[2]; [9]
  growth: 0.172 ± 0.013
[2]; [10]
  growth: 0.142 ± 0.0066
[3]; [11]
  growth: 0.389 ± 0.044
[3]; [12]
  growth: 0.425 ± 0.049
[4]; [13]
  growth: 0.186 ± 0.0019
[4]; [14]
  growth: 0.281 ± 0.079
[5]; [15]
  growth: 0.408 ± 0.0074
[5]; [16]
  growth: 0.254 ± 0.17
